Data on 19 compounds can be found in PubChem BioAssay (Tox21).

Each structure is given as a SMILES string. Inconclusive results are not listed. The source made the active and inactive calls. The call rests on the fitted dose curve; in most records, active means well fitted activation curve with a large enough effect in the repeat runs; inconclusive means weak or mixed curves; inactive means flat fitted curve, though single readings scatter.
On the % scale 0 is the no-effect control and ±100 the full control effect.

The experiment in a line: A CellTox Green Cytotoxicity Assay to monitor cytotoxicity in HepG2 cells - 8 hour (AID 1224890). Further: nearly all actives have a fitted effect of over 45% in size. Conditions: CellTox Green fluorescence; series mostly up to 76.8 µM; cytotoxicity increase: at the top concentration. The method, boiled down: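 Fluorescent DNA-binding dye, 600 HepG2 cells/well, 5 h preincubation then compound in DMSO; same plates read at 0–40 h, 37 C.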
With `CC(C)c1ccccc1`, the “cytotoxicity increase” value was 1.48% (inactive).

`CC(C)CCCCCCc1ccc(OCCOCCO)cc1`: the “cytotoxicity increase” value is -3.18% (inactive).

Regarding `Cc1ccsc1C(=CCCN1CCC[C@@H](C(=O)O)C1)c1sccc1C`, the “cytotoxicity increase” value was -11.6% [at 35.3 µM] (inactive).

Turning to `Cc1ncc(CO)c(CN)c1O`, the “cytotoxicity increase” value is -7.05% [at 35.3 µM] (inactive).

Take `CC(CNC1CCCCC1)OC(=O)c1ccccc1` (centres undefined): the “cytotoxicity increase” value is -0.634% [at 35.3 µM] (inactive).

Consider `COc1ccc(S(=O)(=O)Nc2nnc(CC(C)C)s2)cc1`, for which the “cytotoxicity increase” value is 0.105% [at 35.3 µM] (inactive).

`Cn1cnc2c(F)c(Nc3ccc(Br)cc3Cl)c(C(=O)NOCCO)cc21`: the “cytotoxicity increase” value was 8.54% [at 35.3 µM] (inactive).

Take `CO[C@@]1(NC(=O)CSCC#N)C(=O)N2C(C(=O)O)=C(CSc3nnnn3C)CS[C@@H]21`: the “cytotoxicity increase” value is -3.38% [at 35.3 µM] (inactive).

As to `C[C@@H]1CN(c2c(F)c(F)c3c(=O)c(C(=O)O)cn(C4CC4)c3c2F)C[C@H](C)N1`, the cytotoxicity increase was -9.96% [at 15.8 µM] (inactive).

With `CC(=O)N(CC(O)CN(C(C)=O)c1c(I)c(C(=O)NCC(O)CO)c(I)c(C(=O)NCC(O)CO)c1I)c1c(I)c(C(=O)NCC(O)CO)c(I)c(C(=O)NCC(O)CO)c1I` (centres undefined), the “cytotoxicity increase” value was -7.66% [at 35.3 µM] (inactive).

Turning to `CC(C)(C)c1cccc(O)c1`, the “cytotoxicity increase” value was 8.03% (inactive).

Regarding `C[C@@H](N)C(=O)O`, the “cytotoxicity increase” value was 2.21% [at 35.3 µM] (inactive).

Regarding `CCC(=O)O[C@]1(C(=O)SCF)[C@H](C)C[C@H]2[C@@H]3C[C@H](F)C4=CC(=O)C=C[C@]4(C)[C@@]3(F)[C@@H](O)C[C@@]21C`, the “cytotoxicity increase” value was 1.05% [at 35.3 µM] (inactive).

Take `Cc1c(C(=O)NCCO)[n+](=O)c2ccccc2n1[O-]`: the “cytotoxicity increase” value was -5.78% [at 35.3 µM] (inactive).

With `C=Cc1ccccc1`, the “cytotoxicity increase” value is 1.4% (inactive).

As for `CCCNC(C)C(=O)Nc1c(C)csc1C(=O)OC` (centres undefined), the “cytotoxicity increase” value is -19.1% [at 35.3 µM] (inactive).

In the case of `CCN(CC)CCNC(=O)COc1ccc(Cl)cc1`, the “cytotoxicity increase” value is -2.25% [at 35.3 µM] (inactive).

As for `CC(=O)OC(C)OC(C)=O`, the “cytotoxicity increase” value is 1.92% (inactive).

As to `CN(C)Cc1ccccc1`, the “cytotoxicity increase” value was -7.84% (inactive).
